{"source": "PubChem BioAssay AID463173", "about": "(ICCB-Longwood Screening Facility, Harvard Medical School, 2010)", "note": "In all, about 52,000 compounds went through this assay and about 4,300 (8.3%) were called active. The sample holds actives, similar compounds and a random draw of the others, so the mix is not that of the screen. Values without a mark were called inactive. No stated cut-off is given here; in the data, active means survival mostly below about 52% (no sharp cut-off); inactive means mostly above about 56%.", "data": [{"system": "DeltatarO mutant", "assay": "S. aureus survival, RN4220 and DeltatarO strains – OD600, teichoic acid synthesis inhibitors, primary screen (AID 463173)", "settings": "S. aureus RN4220 wild type/DeltatarO growth, OD600, 18 h, active compounds read low, screened at 18.75 µg/mL (by protocol)", "values": [{"smiles": "COc1ccccc1CCNC(=O)Cc1c(C)c2ccc(O)cc2oc1=O", "survival": "57%"}, {"smiles": "COc1ccc(C2CC(=O)N(Cc3ccc(F)cc3)c3ccccc3S2)cc1", "note": "(stereo not drawn)", "survival": "28% (active)"}, {"smiles": "Cc1ccc(-c2nc3cc(C(C)C)ccc3o2)cc1NC(=O)c1cc2ccccc2o1", "survival": "19% (active)"}, {"smiles": "CCN(CC)S(=O)(=O)c1nnc(NC(=O)COc2ccccc2F)s1", "survival": "103%"}, {"smiles": "COc1ccc(-c2nc3c(c(SCC(=O)N4CCCCC4)n2)Cc2cc(C)ccc2O3)cc1", "survival": "84%"}, {"smiles": "Cc1cccc(-c2nc(SCCCOc3ccc(Cl)c(C)c3)n3[nH]c(=O)cc3n2)c1", "survival": "72%"}, {"smiles": "COc1ccc(NC(=O)c2c(C)oc3ccc(O)c(CN4CCC(C)CC4)c23)cc1Cl", "survival": "55% (active)"}, {"smiles": "COc1ccc(N2CCN(C(=O)Cn3ncc4c3-c3cc(C)ccc3OC4)CC2)cc1", "survival": "122%"}, {"smiles": "CCC(Sc1nnc(-c2ccc(OC)cc2)c(-c2ccc(OC)cc2)n1)C(=O)Nc1cccc(OC)c1", "note": "(stereo not drawn)", "survival": "94%"}, {"smiles": "C=CCNC(=O)CSc1nc2cc(C)cc(C)c2cc1C#N", "survival": "58%"}, {"smiles": "COc1cc(CNC(=O)c2ccc3nc(CCc4ccccc4)oc3c2)cc(OC)c1OC", "survival": "80%"}, {"smiles": "Cc1ccc(C)c(N2CCN(C(=O)C3CCN(Cc4nc(-c5cccc(Cl)c5)oc4C)CC3)CC2)c1", "survival": "47%"}, {"smiles": "Cc1cccc(CCNC(=O)c2ccc3c(c2)nc2n3CCCCC2)c1", "survival": "77%"}, {"smiles": "CCOc1ccccc1N(CC)C(=O)Cn1ncc2c([nH]c3ccccc32)c1=O", "survival": "46% (active)"}, {"smiles": "CCNC(=O)c1sc2ccccc2c1Cl", "survival": "105%"}, {"smiles": "Cc1ccc(C)c(-c2ccc(=O)n(Cc3c(F)cccc3Cl)n2)c1", "survival": "81%"}, {"smiles": "COc1ccc(OC)c(NC(=O)c2nc(S(=O)(=O)Cc3ccc(F)cc3)ncc2Cl)c1", "survival": "-5% (active)"}, {"smiles": "Cc1ccc2oc(-c3ccc(C)c(NC(=O)/C=C/c4ccc(Cl)cc4)c3)nc2c1", "survival": "90%"}, {"smiles": "COc1ccccc1N1CCN(C(=O)c2c(C)oc3ncn(CC(C)C)c(=O)c23)CC1", "survival": "76%"}, {"smiles": "Cc1cc(C(=O)Nc2c(C)nn(Cc3ccc(F)cc3)c2C)no1", "survival": "156%"}, {"smiles": "Cc1cc(C)cc(C(=O)N(Cc2nc(-c3ccc(Cl)cc3)no2)C(C)C)c1", "survival": "14% (active)"}, {"smiles": "O=c1c2sc3ccccc3c2n(Cc2cccc(C(F)(F)F)c2)c(=O)n1Cc1ccc(F)cc1", "survival": "114%"}, {"smiles": "Nc1nc(SCC(=O)Nc2cccc(C(F)(F)F)c2)n[nH]1", "survival": "63%"}, {"smiles": "O=C(Nc1ccccc1[N+](=O)[O-])c1csnn1", "survival": "73%"}, {"smiles": "Cc1ccc(C(=O)Nc2ccc(S(=O)(=O)N(Cc3ccccc3)c3ccccc3)cc2)cc1", "survival": "65%"}, {"smiles": "CC1=C(C(=O)Nc2ccc(Cl)cc2)C(c2ccccc2C)n2ncc(C(=O)Nc3ccc(C)cc3)c2N1", "note": "(stereo not drawn)", "survival": "54%"}, {"smiles": "Cc1cccc2sc(N3CCN(C(=O)CS(=O)(=O)c4ccc(F)cc4)CC3)nc12", "survival": "102%"}, {"smiles": "COc1ccc(-n2c3c(cc(-c4nc(-c5ccc(Cl)cc5)cs4)c2=O)C(=O)CC(C)(C)C3)cc1Cl", "survival": "79%"}, {"smiles": "O=C(Cn1cccc1C(=O)c1ccccc1)NCc1ccc(Cl)cc1", "survival": "98%"}, {"smiles": "COc1ccccc1CC(NC(C)=O)C(=O)N1CCN(C(=O)c2cccs2)CC1", "note": "(stereo not drawn)", "survival": "97%"}, {"smiles": "Cc1cc(C)cc(NC(=O)Cn2cc(S(=O)(=O)NC(C)(C)C)c(S(=O)(=O)NC(C)(C)C)c2)c1", "survival": "95%"}, {"smiles": "Cc1ccc(S(=O)(=O)C(CNC(=O)c2ccc(F)c(F)c2)c2ccco2)cc1", "note": "(stereo not drawn)", "survival": "-5% (active)"}, {"smiles": "N#Cc1cc(C#N)c(SCC(N)=O)nc1N", "survival": "72%"}, {"smiles": "Cc1ccc(O)c(NC(=O)COCc2cc(-c3ccco3)on2)c1", "survival": "95%"}, {"smiles": "Cc1cccc(NC(=O)CCNS(=O)(=O)c2ccc3c(c2)CCCC(=O)N3)c1C", "survival": "96%"}, {"smiles": "CC(C)Cc1nn2cc(-c3cccc(Br)c3)nc2s1", "survival": "112%"}, {"smiles": "COc1ccc(CNC(=O)c2cc(-c3cccc(Cl)c3)on2)cc1", "survival": "49%"}, {"smiles": "Cc1cc2[nH]c(=O)c(=O)[nH]c2cc1S(=O)(=O)NCc1ccc(F)cc1", "survival": "112%"}, {"smiles": "CCCC(=O)NC(C)c1nc2ccccc2n1Cc1ccccc1", "note": "(stereo not drawn)", "survival": "101%"}, {"smiles": "CCc1nnc(SCc2nc(-c3ccc(OC)c(OC)c3)oc2C)c2cc3sc(C)cc3n12", "survival": "69%"}, {"smiles": "COc1ccc(NC(=O)c2ccc3c(c2)CCN3S(=O)(=O)c2ccccc2)cc1", "survival": "92%"}, {"smiles": "O=S(=O)(NCc1ccc(F)cc1)c1ccc2[nH]c3c(c2c1)CCCC3", "survival": "-1% (active)"}, {"smiles": "COc1ccccc1CNS(=O)(=O)c1cc(Br)cc2c1N(C(=O)C1CC1)CC2", "survival": "58%"}, {"smiles": "Cc1ccc(CCNc2nc3c(S(=O)(=O)c4ccc(C)cc4)nnn3c3ccsc23)cc1", "survival": "108%"}, {"smiles": "Cc1ccccc1NC(=O)c1ccc(N(Cc2ccccc2)S(C)(=O)=O)cc1", "survival": "66%"}, {"smiles": "CCCN(CCC)CCCNC(=O)Cn1ncc2c3ccccc3n(Cc3ccc(F)cc3)c2c1=O", "survival": "91%"}, {"smiles": "Cc1cc(NC(=O)C2C3C(=O)N(c4ccccc4Cl)C(C(=O)NC(C)(C)C)C34C=CC2(C)O4)no1", "note": "(stereo not drawn)", "survival": "108%"}, {"smiles": "COc1ccc(-c2noc(CN(C(C)C)S(=O)(=O)c3ccc(Br)cc3)n2)cc1", "survival": "44% (active)"}, {"smiles": "COc1ccccc1-c1nc(SCC(=O)c2ccc(Cl)cc2)n[nH]1", "survival": "175%"}, {"smiles": "COc1ccc(NC(=O)C2CCCN(C(=O)c3cnn(-c4ccccc4)c3-n3cccc3)C2)cc1", "note": "(stereo not drawn)", "survival": "70%"}, {"smiles": "Cc1ccc2ncc(S(=O)(=O)c3ccccc3)c(N3CCCCC3C)c2c1", "note": "(stereo not drawn)", "survival": "7% (active)"}, {"smiles": "Cc1ccc2c(c1)c1c(c(=O)n(Cc3ccccc3)c(=O)n1Cc1cccc(F)c1)n2C", "survival": "89%"}, {"smiles": "COc1ccc(CNC(=O)c2nc(SCc3ccccc3F)ncc2Cl)cc1", "survival": "81%"}, {"smiles": "Cc1ccc(S(=O)(=O)c2nc(-c3cccc(Br)c3)oc2N2CCCCCC2)cc1", "survival": "45% (active)"}, {"smiles": "COCC(=O)Oc1c(Sc2ccc(C)cc2)c(C)nn1C(C)(C)C", "survival": "78%"}, {"smiles": "CC(=O)c1ccc(N2C(=O)N(CC(=O)c3ccc(F)cc3)c3ccccc3S2(=O)=O)cc1", "survival": "102%"}, {"smiles": "COc1ccccc1NC(=O)c1cc2c([nH]c1=O)CC(C)(C)CC2=O", "survival": "90%"}, {"smiles": "CCN(CC)CCC(=O)c1ccc(OC(C)C)cc1", "survival": "92%"}, {"smiles": "O=C(NCCc1ccccc1)C(=O)Nc1cccc(Br)c1", "survival": "68%"}, {"smiles": "CCN(C(=O)c1ccc2c(=O)n3c(nc2c1)CCCCC3)c1cc(C)ccc1C", "survival": "89%"}, {"smiles": "CCOC(=O)c1c(NC(=O)c2ccc(S(=O)(=O)N(C)C)cc2)sc2c1CCN(C)C2", "survival": "75%"}, {"smiles": "CCOC(=O)c1ccc(N2CCN(c3ccc(F)cc3)CC2)c(NC(=O)Nc2cccc(OC)c2)c1", "survival": "70%"}, {"smiles": "COCCNC(=O)c1ccc2c(=O)n(CCOC)c(SCC(=O)c3c[nH]c4ccccc34)nc2c1", "survival": "17% (active)"}, {"smiles": "O=c1cc(-c2ccccc2)n2c(SCc3cccc([N+](=O)[O-])c3)nnc2[nH]1", "survival": "69%"}, {"smiles": "O=C(COc1ccccc1)Nc1sc2c(c1C(=O)Nc1ccccc1)CCCCC2", "survival": "85%"}, {"smiles": "Cc1ccc(NC(=O)CSc2nc3nccnc3c(=O)n2CCc2c[nH]c3ccccc23)c(C)c1", "survival": "45% (active)"}, {"smiles": "COc1ccc(CCNC(=S)N(Cc2ccco2)Cc2cc3cc(OC)c(OC)cc3[nH]c2=O)cc1OC", "survival": "73%"}, {"smiles": "Cc1ccccc1CN1C(=O)c2ccccc2S(=O)c2ccc(C(=O)NCc3ccco3)cc21", "note": "(stereo not drawn)", "survival": "71%"}, {"smiles": "Cc1cc(C)c(NS(=O)(=O)c2ccc(-c3cnc(C4CC4)o3)cc2)c(C)c1", "survival": "99%"}, {"smiles": "CCC(=O)Nc1ccccc1-c1nc2ccccc2n(CC(=O)c2ccc(Br)cc2)c1=O", "survival": "29% (active)"}, {"smiles": "CCCc1ccc(OC(C)c2nc(-c3ccc(-n4cccc4)cc3)no2)cc1", "note": "(stereo not drawn)", "survival": "52% (active)"}, {"smiles": "O=C(CSc1nc(=O)n(CCN2CCOCC2)c2c1CCC2)Nc1ccc(F)cc1F", "survival": "124%"}, {"smiles": "O=C(Nc1nc2c(F)cccc2s1)c1ccc(S(=O)(=O)N2CCOCC2)cc1", "survival": "103%"}, {"smiles": "COc1cccc(OCc2cc(=O)n3cc(C)sc3n2)c1", "survival": "40% (active)"}, {"smiles": "Cc1cc(C)cc(OCCOCCn2c(-c3ccc(Cl)cc3)nc3ccccc3c2=O)c1", "survival": "43% (active)"}, {"smiles": "COCCN(C(=O)C1CC1)c1nnc(-c2cccc(C)c2)s1", "survival": "98%"}, {"smiles": "CC(C)C(=O)Nc1ccc(NC(=O)c2ccccc2)nc1", "survival": "87%"}, {"smiles": "CCOC(=O)c1ccccc1NC(=O)c1cc2c(s1)-c1c(C)cccc1OC2", "survival": "137%"}, {"smiles": "CCOC(=O)c1ccc(NC(=O)c2c(NCc3cccc(OC)c3OC)sc3c2CCC3)cc1", "survival": "77%"}, {"smiles": "Cc1cccc(-c2noc(-c3cc(C(C)C)[nH]n3)n2)c1", "survival": "97%"}, {"smiles": "COc1ccc2c(c1)c(=O)c(S(=O)(=O)c1ccccc1)cn2CC(=O)Nc1ccc(C)c(Cl)c1", "survival": "97%"}, {"smiles": "CCOc1ccc(C(=O)N2CCC(c3ccncc3)CC2)cc1", "survival": "94%"}, {"smiles": "CCN(CC)CCNC(=O)c1ccc2c(c1)sc1nc(-c3ccc(F)cc3)cn12", "survival": "29% (active)"}, {"smiles": "CC(C)c1ccc(Nc2c(-c3ccccc3O)nc3cnccn23)cc1", "survival": "55%"}, {"smiles": "Cc1cccc(NC(=O)CN2c3ccccc3S(=O)(=O)c3ccccc32)c1C", "survival": "0% (active)"}, {"smiles": "Cc1cccc(-c2noc(-c3cccnc3NCc3ccc(Cl)cc3)n2)c1", "survival": "73%"}, {"smiles": "COCCN1C(=O)c2[nH]nc(-c3ccccc3O)c2C1c1ccc(OCc2ccccc2)c(OC)c1", "note": "(stereo not drawn)", "survival": "13% (active)"}, {"smiles": "O=C1CC(N2CCC(c3nc4ccccc4[nH]3)CC2)C(=O)N1", "note": "(stereo not drawn)", "survival": "84%"}]}]}
